Compound activity: PubChem, several laboratories
The list is not random: actives were taken first. Their share in the collection is about 2.1%.
Myeloid diff MLP = compounds promoting myeloid differentiation; calls only at 10 µM; ER-HoxA9 myeloid progenitors, lysozyme-GFP differentiation, flow cytometry; 1% of 360,000 active;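 active = normalized GFP-positive differentiation at or above the plate's own cutoff, the solvent-only control mean plus 3 SD; inconclusive = no clear call, values can overlap the other calls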;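 also: cells exposed to compound for four days before flow analysis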
HNF4A DNA FP = change in binding of human HNF4 alpha to DNA | activity change, % at 10 µM | HNF4a-FITC DNA binding, fluorescence polarization, 1 h | AID 1224865 | 0.3% of 360,000 active | P41235; in the data active = activity change above about 30%, passing the limit was not always enough
Rpn11 block = inhibitors of human proteasome Rpn11 | AID 588493 | inhibition, % at 20 µM | 0.59% of 360,000 active | human 26S proteasome, Ub4-pepOG fluorescence polarization; 20S core pre-blocked with epoxomicin;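 active = inhibition at 20 µM, scaled to each plate's controls, above about 33%, limit read from the data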
Target sequence (O00487 whole entry, looked up): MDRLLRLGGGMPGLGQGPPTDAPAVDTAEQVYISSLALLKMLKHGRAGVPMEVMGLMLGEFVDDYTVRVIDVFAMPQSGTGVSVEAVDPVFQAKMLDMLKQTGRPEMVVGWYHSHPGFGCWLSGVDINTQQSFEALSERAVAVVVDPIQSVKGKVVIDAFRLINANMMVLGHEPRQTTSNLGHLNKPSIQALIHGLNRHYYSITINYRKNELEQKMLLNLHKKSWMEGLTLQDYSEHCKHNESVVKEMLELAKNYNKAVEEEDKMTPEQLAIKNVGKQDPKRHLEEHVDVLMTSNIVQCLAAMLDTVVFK
TPT1 inhibitor = C. albicans TPT1 enzyme inhibition; 0.81% of 300,000 active; AID 1962; recombinant caTPT1, FP RNA substrate dephosphorylation; inhibition, % at 5 µM;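 active = inhibition above the mean of all tested compounds plus 3 SD, set per screening campaign, cut at about 24% in these data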;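 also: plate controls were DMSO alone for no effect and ferristatin control at 100 nM for full effect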
An asterisk follows results filed as active.

Results for Cc1cccc(N2CCN(C(=O)c3ccc(S(=O)(=O)N(C)c4ccccc4)cc3)CC2)c1C ?
Myeloid diff MLP: inconclusive; HNF4A DNA FP: -2.9; Rpn11 block: 0.9

Results for CCOC(=O)c1[nH]c(C)c(C(=O)Nc2ccc(Cl)cc2)c1C ?
Myeloid diff MLP: inactive; HNF4A DNA FP: -1.8; Rpn11 block: 0.2; TPT1 inhibitor: -1.4

Results for Clc1ccc(CSc2ccc(-c3cccnc3)nn2)cc1 ?
Myeloid diff MLP: active; HNF4A DNA FP: 1.0; Rpn11 block: -5.4; TPT1 inhibitor: 0.8

What do the screens show for `CCN(CC)c1nc2cc(OC)ccc2cc1C#N`?
Myeloid diff MLP: active; HNF4A DNA FP: 10.9; Rpn11 block: 31.7; TPT1 inhibitor: 5.5

How did c1ccc2c(c1)CCN2CCN1CCc2ccccc21 do in these assays?
Myeloid diff MLP: inactive; HNF4A DNA FP: 1.7; Rpn11 block: -0.3; TPT1 inhibitor: -3.0

Results for C#CCOCCOCCOCCNc1nc(N2CCN(C(=O)CCCCCCCCCCNC(=O)Cn3cc(C[C@@H](C)O)nn3)CC2)nc(N2CCN(C(=O)CCCCCCCCCCNC(=O)[C@H](CCCN=C(N)N)n3cc(C[C@@H](C)CC)nn3)CC2)n1 ?
Myeloid diff MLP: inactive; HNF4A DNA FP: 160.0; Rpn11 block: 84.1*; TPT1 inhibitor: 0.3

How did COC(=O)c1c(C)[nH]c(C(=O)CC#N)c1C do in these assays?
Myeloid diff MLP: active; HNF4A DNA FP: 2.2; Rpn11 block: 23.7; TPT1 inhibitor: -9.4

Results for N#C/C(=C/C1=C(N2CCOCC2)C(=C/c2ccc(Cl)cc2)/CC1)C(=O)Nc1ccccc1F ?
Myeloid diff MLP: active; HNF4A DNA FP: 26.8; Rpn11 block: 37.6

Results for CC(C)(C)[C@@H]1COC(=O)[C@H](Cc2ccc(F)cc2)CC/C=C\C[C@@H](CC(=O)NCCO)C(=O)N1 ?
Myeloid diff MLP: inactive; HNF4A DNA FP: -0.7; Rpn11 block: -2.0

Results for Cc1cccc2cc3c(N)c(C#N)sc3nc12 ?
Myeloid diff MLP: inactive; HNF4A DNA FP: 1.1; Rpn11 block: 13.7; TPT1 inhibitor: -6.2

What do the screens show for `CC(=O)c1ccc2cccc3c2c1N=CN3C`?
Myeloid diff MLP: active; HNF4A DNA FP: -5.8; Rpn11 block: -22.9; TPT1 inhibitor: -16.3

Results for Cc1cc(OCC(=O)N2CCN(c3ccccc3)CC2)c2c(C)c(C)c(=O)oc2c1 ?
Myeloid diff MLP: inactive; HNF4A DNA FP: -1.6; Rpn11 block: 4.9; TPT1 inhibitor: 0.0

Results for CCOC(=O)c1ccc(NC(=O)CCOc2ccc(OC)cc2)cc1 ?
Myeloid diff MLP: inactive; HNF4A DNA FP: -1.4; Rpn11 block: -6.3; TPT1 inhibitor: 0.8

What do the screens show for `CCN(CC(=O)N1CCCC1)S(=O)(=O)c1ccc2ccccc2c1`?
Myeloid diff MLP: inactive; HNF4A DNA FP: -189.9; Rpn11 block: -11.4; TPT1 inhibitor: 0.2

How did Cc1ccccc1C(=O)NCCCCc1ccccc1 do in these assays?
Myeloid diff MLP: inactive; HNF4A DNA FP: 6.0; Rpn11 block: -5.5; TPT1 inhibitor: -2.3

What do the screens show for `O=C(/C=C/c1ccco1)N1CCc2ccccc21`?
Myeloid diff MLP: inactive; HNF4A DNA FP: -0.2; Rpn11 block: 6.9; TPT1 inhibitor: 6.4

How did CCOC(=O)c1ccc(-c2ccc(N3C(c4ccsc4)=Cc4ccc(F)cc4C3c3c[nH]c4ccc(C#N)cc34)cc2)cc1F (configuration not stated) do in these assays?
Myeloid diff MLP: inactive; HNF4A DNA FP: 15.0

How did CSc1nc2ccc(NC(=O)C3CC(=O)N(Cc4ccccc4)C3)cc2s1 (configuration not stated) do in these assays?
Myeloid diff MLP: active; HNF4A DNA FP: 4.9; Rpn11 block: 14.0; TPT1 inhibitor: 2.1

What do the screens show for `CC(C)(C)S(=O)N1Cc2cc(CO)cc(-c3ccccc3)c2[C@H]1CCO` (some centres not stated)?
Myeloid diff MLP: inactive; HNF4A DNA FP: 10.1; Rpn11 block: 18.7

How did C[C@H](CO)N1C[C@H](C)[C@@H](CN(C)C(=O)Nc2ccc(C(F)(F)F)cc2)Oc2ccc(NS(=O)(=O)c3cn(C)cn3)cc2C1=O do in these assays?
Myeloid diff MLP: active; HNF4A DNA FP: 0.1; Rpn11 block: 2.9

Results for O=c1cc(/C=C/c2c(F)cccc2Cl)[nH]c2ccccc12 ?
Myeloid diff MLP: inactive; HNF4A DNA FP: -2.1; Rpn11 block: 88.4*; TPT1 inhibitor: -5.0

What do the screens show for `CCC(C)CN1C(=O)CSCC1(C)C(=O)NC(C)C` (configuration not stated)?
Myeloid diff MLP: inactive; HNF4A DNA FP: 0.6

How did Nc1cc[n+](CC(=O)c2ccc3c(c2)OCCO3)cc1 do in these assays?
Myeloid diff MLP: active; HNF4A DNA FP: -0.1; Rpn11 block: -1.5; TPT1 inhibitor: -1.2

What do the screens show for `O=C(Nc1cccc(Cl)c1)c1cc2c(=O)n3ccccc3nc2s1`?
Myeloid diff MLP: inactive; HNF4A DNA FP: 1.6; Rpn11 block: 6.4; TPT1 inhibitor: 1.3

How did O=C(NC1CCCC1)C(c1ccncc1)N(C(=O)c1csnn1)c1ccccc1F (configuration not stated) do in these assays?
Myeloid diff MLP: inactive; HNF4A DNA FP: 1.4; Rpn11 block: 7.0; TPT1 inhibitor: -1.0

How did OC(COCCOc1ccc(Br)cc1)CN1CCCCC1 (configuration not stated) do in these assays?
Myeloid diff MLP: inactive; HNF4A DNA FP: -3.0; Rpn11 block: -1.0; TPT1 inhibitor: -5.5

Results for CCCN(CC(=O)Nc1ccccc1OC)C(=O)c1nc2nc(C)ccn2n1 ?
Myeloid diff MLP: inactive; HNF4A DNA FP: -3.9; Rpn11 block: -5.1

How did COc1cccc(C2NC(=O)NC(C)=C2C(=O)Nc2ccc(C)cc2)c1OC (configuration not stated) do in these assays?
Myeloid diff MLP: active; HNF4A DNA FP: 0.3; Rpn11 block: -4.7; TPT1 inhibitor: -0.8

How did Cc1ccc(S(=O)(=O)N2CC3C(=O)C[C@@H](c4ccccc4)N(S(=O)(=O)c4ccccc4Cl)C3CC2c2ccccc2)cc1 (some centres not stated) do in these assays?
Myeloid diff MLP: inactive; HNF4A DNA FP: 1.3

What do the screens show for `O=c1c(Cl)c2oc3ccccc3nc-2c2ccccc12`?
Myeloid diff MLP: active; HNF4A DNA FP: -11.2; Rpn11 block: -12.9; TPT1 inhibitor: 22.7

How did Cc1cccc(-n2c(SCC(=O)Nc3ncc(Cl)cc3Cl)nc3ccccc32)c1 do in these assays?
Myeloid diff MLP: active; HNF4A DNA FP: 0.9; Rpn11 block: 3.1; TPT1 inhibitor: 3.9

How did Cc1cccc(NC(=O)Nc2ccc(F)cc2)n1 do in these assays?
Myeloid diff MLP: active; HNF4A DNA FP: -3.7; Rpn11 block: -9.2; TPT1 inhibitor: -2.1

How did Cc1ccc(S(=O)(=O)Nc2ccc(-c3ccc4nncn4n3)cc2)cc1 do in these assays?
Myeloid diff MLP: inactive; HNF4A DNA FP: -0.5; Rpn11 block: 4.0; TPT1 inhibitor: 0.7

What do the screens show for `Cc1cn([C@H]2C[C@H](O)[C@@H](/C=C/C(=O)NCc3ccco3)O2)c(=O)[nH]c1=O`?
Myeloid diff MLP: active; HNF4A DNA FP: 1.1; Rpn11 block: 2.9

What do the screens show for `Cc1ccc2c(c1)c(C)cc[n+]2Cc1ccccc1`?
Myeloid diff MLP: active; HNF4A DNA FP: 0.7; Rpn11 block: -0.2; TPT1 inhibitor: -0.6

What do the screens show for `O=S(=O)(Cc1ccccc1)C(CCCc1ccccc1)S(=O)(=O)Cc1ccccc1`?
Myeloid diff MLP: active; HNF4A DNA FP: -3.7; Rpn11 block: -4.2

Results for CS(=O)(=O)c1sc2nc(-c3cccs3)cc(-c3ccccc3)c2c1N ?
Myeloid diff MLP: active; HNF4A DNA FP: 6.0; Rpn11 block: 11.8; TPT1 inhibitor: 5.2
